“And” between values parts separate entries of the source, which are not always exact repeats. Equal values may be shown once. The source holds several records for some structures; these can differ, active in one and inactive in another. The source made the active and inactive calls. The calls were made as follows: active = hit-call score of the fitted dose curve at least 0.9, where 1 is the maximum; inactive = score below 0.9.
What was measured:
[1] = ATG_GLI_CIS: Attagene CIS-FACTORIAL HepG2 Assay for human Zinc Finger Protein GLI1 (AID 2282945); details: HepG2, Attagene cis-factorial reporter mRNA, GLI element; actives raise or lower the signal
Procedure, shortened: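 Bidirectional curve fits relative to DMSO, using reporter mRNA levels from RT-PCR plus capillary electrophoresis. Cells were HepG2 transiently carrying cis-regulated reporter constructs, harvested 24 h after dosing.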

[2] = molecular target: Bile acid receptor (Homo sapiens) (UniProt Q96RI1); test: ATG_IR1_CIS: Attagene CIS-FACTORIAL HepG2 Assay for human Nuclear Receptor Subfamily 1 Group H Member 4 (NR1H4), IR1 submotif (AID 2282946); details: IR1 reporter transcription, actives raise or lower the signal
Bile acid receptor (Homo sapiens), sequence (Q96RI1 whole entry, looked up, the tested form may be a part): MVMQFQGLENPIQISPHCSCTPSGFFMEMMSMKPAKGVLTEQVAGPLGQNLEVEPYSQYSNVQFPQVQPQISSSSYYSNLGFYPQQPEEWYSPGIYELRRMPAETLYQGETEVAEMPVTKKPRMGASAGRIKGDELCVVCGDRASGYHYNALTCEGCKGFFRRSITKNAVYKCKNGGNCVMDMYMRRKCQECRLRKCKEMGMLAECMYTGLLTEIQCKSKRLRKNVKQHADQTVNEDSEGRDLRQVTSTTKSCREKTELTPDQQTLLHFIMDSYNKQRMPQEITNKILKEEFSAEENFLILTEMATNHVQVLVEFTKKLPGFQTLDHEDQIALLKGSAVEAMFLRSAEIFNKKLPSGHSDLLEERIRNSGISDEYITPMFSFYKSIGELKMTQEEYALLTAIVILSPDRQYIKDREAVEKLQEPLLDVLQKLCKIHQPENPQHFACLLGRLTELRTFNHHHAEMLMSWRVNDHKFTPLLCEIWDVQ
Procedure, shortened: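 Cells (human HepG2) carry transiently transfected cis-promoter reporter transcription units. Compounds are incubated 24 h, total RNA is reverse-transcribed and amplified, and labelled fragments are resolved by capillary electrophoresis. Curves use DMSO as baseline.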

[3] = ATG_GRE_CIS: Attagene CIS-FACTORIAL HepG2 Assay for human Glucocorticoid Response Elements (GRE) (AID 2282947); details: HepG2 GRE cis-reporter, Attagene multiplex mRNA; actives raise or lower the signal
Procedure, shortened: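 Assay uses human hepatoma HepG2 cells transfected with cis-promoter reporter units, exposed 24 h. mRNA from reporters detected by RT-PCR plus capillary electrophoresis; DMSO serves as negative control and baseline.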

[4] = ATG_M_32_CIS: Attagene CIS-FACTORIAL HepG2 Assay for M32 Transcription Factor (Internal Marker) (AID 2282949); details: HepG2 Attagene cis-factorial M32 reporter, mRNA; actives raise or lower the signal;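 also: background control marker of the multiplexed CIS panel rather than a real target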
Procedure, shortened: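 Internal background marker read-out: RT-PCR/capillary electrophoresis fluorescence of reporter transcripts from transiently transfected HepG2 cells after 24 h chemical exposure. Activity fitted bidirectionally relative to DMSO negative control.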

[5] = ATG_M_06_CIS: Attagene CIS-FACTORIAL HepG2 Assay for M06 Transcription Factor (Internal Marker) (AID 2282950); details: HepG2 Attagene CIS-FACTORIAL M06 internal marker reporter; actives raise or lower the signal
Procedure, shortened: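 Fluorescence-labelled RT-PCR products from cis-promoter reporter units, cut with HpaI and resolved by capillary electrophoresis, give the signal. Cells are human HepG2, dosed for 24 h. Serves as background control, fitted relative to DMSO.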

[6] = molecular target: Hepatocyte nuclear factor 6 (Homo sapiens) (UniProt Q9UBC0); test: ATG_HNF6_CIS: Attagene CIS-FACTORIAL HepG2 Assay for human Hepatocyte Nuclear Factor 6 (HNF6) (AID 2282952); details: HepG2 Attagene cis-factorial HNF6 reporter transcription; actives raise or lower the signal
Hepatocyte nuclear factor 6 (Homo sapiens), sequence (Q9UBC0 whole entry, looked up): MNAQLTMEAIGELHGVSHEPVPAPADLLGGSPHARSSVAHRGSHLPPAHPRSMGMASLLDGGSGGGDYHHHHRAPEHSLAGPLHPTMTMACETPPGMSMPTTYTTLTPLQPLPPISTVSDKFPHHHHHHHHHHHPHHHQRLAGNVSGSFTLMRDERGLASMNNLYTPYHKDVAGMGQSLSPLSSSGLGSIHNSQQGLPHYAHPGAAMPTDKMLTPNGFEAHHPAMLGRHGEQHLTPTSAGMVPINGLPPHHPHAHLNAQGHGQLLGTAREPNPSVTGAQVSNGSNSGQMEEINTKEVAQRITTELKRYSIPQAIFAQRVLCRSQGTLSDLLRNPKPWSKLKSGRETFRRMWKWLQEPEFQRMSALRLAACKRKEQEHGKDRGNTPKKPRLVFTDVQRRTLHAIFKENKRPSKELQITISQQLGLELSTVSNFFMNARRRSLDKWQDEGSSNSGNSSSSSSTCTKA
Procedure, shortened: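 HepG2 cells transiently transfected with cis-element-driven multiple reporter transcription units, dosed 24 h; reporter mRNA quantified by RT-PCR, FAM primer extension, HpaI digestion and capillary electrophoresis; bidirectional fit versus DMSO baseline.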

[7] = ATG_MRE_CIS: Attagene CIS-FACTORIAL HepG2 Assay for human Metal Responsive Element (MRE) (AID 2282954); details: HepG2 MRE cis-reporter transcription, Attagene multiplex; actives raise or lower the signal
Procedure, shortened: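 After a 24 h chemical exposure, transiently transfected HepG2 cells yield RNA whose reporter sequences are amplified, FAM-labelled and sized by capillary electrophoresis. Curves are fitted bidirectionally relative to DMSO.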

[8] = molecular target: Paired box protein Pax-6 (Homo sapiens) (UniProt P26367); test: ATG_Pax6_CIS: Attagene CIS-FACTORIAL HepG2 Assay for human Paired Box 6 (PAX6) (AID 2282956); details: HepG2 CIS-FACTORIAL PAX6 reporter transcription, RNA readout; actives raise or lower the signal
Paired box protein Pax-6 (Homo sapiens), sequence (P26367 whole entry, looked up): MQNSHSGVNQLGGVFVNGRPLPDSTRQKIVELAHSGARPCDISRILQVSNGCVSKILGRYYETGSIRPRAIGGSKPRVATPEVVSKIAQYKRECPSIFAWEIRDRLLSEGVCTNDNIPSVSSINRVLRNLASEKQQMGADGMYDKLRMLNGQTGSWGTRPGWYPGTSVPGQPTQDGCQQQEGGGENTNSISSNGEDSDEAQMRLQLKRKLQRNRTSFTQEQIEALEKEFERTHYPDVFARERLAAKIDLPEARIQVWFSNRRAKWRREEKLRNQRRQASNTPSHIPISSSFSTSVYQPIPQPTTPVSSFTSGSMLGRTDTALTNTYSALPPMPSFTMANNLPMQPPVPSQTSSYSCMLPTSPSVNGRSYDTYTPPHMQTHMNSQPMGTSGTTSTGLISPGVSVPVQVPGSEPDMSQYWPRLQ
Procedure, shortened: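 HepG2 cells transiently transfected with multiplexed cis-promoter reporter units (endogenous TF activity) were dosed for 24 h. Reporter mRNA was quantified by RT-PCR, 6-FAM labeling, HpaI digestion and capillary electrophoresis; bidirectional fitting versus DMSO baseline.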

[9] = ATG_PXRE_CIS: Attagene CIS-FACTORIAL HepG2 Assay for human Pregnane X Receptor Element (PXRE) (AID 2282957); details: HepG2 Attagene CIS-FACTORIAL PXRE reporter, mRNA; actives raise or lower the signal
Procedure, shortened: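 HepG2 cells transiently transfected with cis-regulated multiple reporter transcription units; endogenous factor activity measured as reporter mRNA 24 h after dosing. RT-PCR, fluorescent primer extension, HpaI digestion, capillary electrophoresis; bidirectional fit versus DMSO baseline.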

[10] = ATG_RORE_CIS: Attagene CIS-FACTORIAL HepG2 Assay for human RAR-related Orphan Receptor Element (RORE) (AID 2282959); details: HepG2 Attagene cis-factorial RORE reporter, mRNA; actives raise or lower the signal
Procedure, shortened: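 A 24-hour exposure of transfected HepG2 hepatoma cells precedes RNA isolation and reporter RT-PCR. Labeled products are digested with HpaI and resolved by capillary electrophoresis, with gain or loss of signal scored relative to DMSO.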

[11] = ATG_Sox_CIS: Attagene CIS-FACTORIAL HepG2 Assay for human SRY-box transcription factor (SOX) (AID 2282960); details: HepG2 Attagene cis-factorial SOX reporter, mRNA; actives raise or lower the signal
Procedure, shortened: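 HepG2, cis reporter units, 24 h exposure. Reporter mRNA: RT-PCR → FAM labelling → HpaI → CE fluorescence. Bidirectional fit vs DMSO.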

[12] = molecular target: Transcription factor Sp1 (Homo sapiens) (UniProt P08047); test: ATG_Sp1_CIS: Attagene CIS-FACTORIAL HepG2 Assay for human Specificity Protein 1 (Sp1) (AID 2282961); details: HepG2 Sp1 cis-reporter transcription, actives raise or lower the signal
Transcription factor Sp1 (Homo sapiens), sequence (P08047 whole entry, looked up, the tested form may be a part): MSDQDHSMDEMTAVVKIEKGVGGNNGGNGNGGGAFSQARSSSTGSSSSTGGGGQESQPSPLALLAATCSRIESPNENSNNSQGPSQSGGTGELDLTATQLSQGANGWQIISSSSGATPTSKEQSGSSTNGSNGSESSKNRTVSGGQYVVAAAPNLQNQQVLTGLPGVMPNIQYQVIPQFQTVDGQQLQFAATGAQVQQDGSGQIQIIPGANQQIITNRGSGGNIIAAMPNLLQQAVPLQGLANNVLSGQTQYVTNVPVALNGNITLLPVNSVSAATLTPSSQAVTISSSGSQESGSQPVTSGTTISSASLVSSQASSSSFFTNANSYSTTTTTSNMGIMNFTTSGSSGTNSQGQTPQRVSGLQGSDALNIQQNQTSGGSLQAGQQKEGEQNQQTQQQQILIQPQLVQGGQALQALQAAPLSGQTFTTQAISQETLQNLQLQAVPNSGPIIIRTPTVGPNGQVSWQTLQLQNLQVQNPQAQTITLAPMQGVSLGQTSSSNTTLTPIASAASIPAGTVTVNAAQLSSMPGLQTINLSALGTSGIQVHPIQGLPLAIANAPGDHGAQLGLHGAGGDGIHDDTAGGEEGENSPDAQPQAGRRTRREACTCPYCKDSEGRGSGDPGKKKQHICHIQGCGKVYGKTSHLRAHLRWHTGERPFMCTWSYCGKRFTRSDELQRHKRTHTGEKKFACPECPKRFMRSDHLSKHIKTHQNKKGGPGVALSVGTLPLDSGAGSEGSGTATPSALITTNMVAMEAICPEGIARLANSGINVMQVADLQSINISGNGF
Procedure, shortened: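 Liver-derived HepG2 cells, cis-element reporter library, 24 h treatment; RNA isolated, cDNA amplified with reporter-specific primers, FAM-labeled fragments sized on capillary analyzer. DMSO baseline, bidirectional curve fit.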

[13] = ATG_SREBP_CIS: Attagene CIS-FACTORIAL HepG2 Assay for human Sterol Regulatory Element Binding (SREBP) (AID 2282962); details: HepG2 Attagene cis-factorial SREBP reporter, mRNA; actives raise or lower the signal
Procedure, shortened: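 HepG2 cells transiently transfected with multiplexed cis-element reporter units report endogenous transcription factor activity. After 24 h of chemical exposure, reporter mRNA was quantified by RT-PCR, 6-FAM labelling, HpaI digestion and capillary electrophoresis; bidirectional fits used DMSO as baseline.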

[14] = molecular target: Signal transducer and activator of transcription 3 (Homo sapiens) (UniProt P40763); test: ATG_STAT3_CIS: Attagene CIS-FACTORIAL HepG2 Assay for human Signal Transducer and Activator of Transcription 3 (STAT3) (AID 2282963); details: HepG2, Attagene cis-factorial STAT3 reporter transcription; actives raise or lower the signal
Signal transducer and activator of transcription 3 (Homo sapiens), sequence (P40763 whole entry, looked up): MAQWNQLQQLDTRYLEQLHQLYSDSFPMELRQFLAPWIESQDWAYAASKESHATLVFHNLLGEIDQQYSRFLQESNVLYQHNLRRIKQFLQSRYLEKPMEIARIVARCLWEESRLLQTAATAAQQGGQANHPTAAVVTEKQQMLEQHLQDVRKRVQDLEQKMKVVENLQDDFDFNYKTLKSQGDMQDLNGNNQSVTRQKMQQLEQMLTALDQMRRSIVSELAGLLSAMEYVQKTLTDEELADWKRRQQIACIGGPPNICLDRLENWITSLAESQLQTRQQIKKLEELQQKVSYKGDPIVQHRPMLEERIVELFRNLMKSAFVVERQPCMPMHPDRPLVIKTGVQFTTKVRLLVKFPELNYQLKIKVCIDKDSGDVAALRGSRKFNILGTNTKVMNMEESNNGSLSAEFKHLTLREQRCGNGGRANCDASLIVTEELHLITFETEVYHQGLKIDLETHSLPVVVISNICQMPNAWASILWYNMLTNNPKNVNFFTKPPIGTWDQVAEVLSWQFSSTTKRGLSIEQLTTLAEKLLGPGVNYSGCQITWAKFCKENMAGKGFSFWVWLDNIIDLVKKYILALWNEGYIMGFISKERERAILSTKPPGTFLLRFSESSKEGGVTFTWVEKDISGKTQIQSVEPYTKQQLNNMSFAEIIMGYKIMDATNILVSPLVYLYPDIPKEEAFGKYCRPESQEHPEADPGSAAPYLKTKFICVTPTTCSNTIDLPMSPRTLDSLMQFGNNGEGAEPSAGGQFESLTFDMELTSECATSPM
Procedure, shortened: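 After a 24 h compound incubation, total RNA from MRTU-transfected HepG2 cells was converted to cDNA and reporter sequences PCR-amplified, labelled and profiled by capillary electrophoresis. Gain and loss of signal were referenced to DMSO.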

[15] = ATG_TA_CIS: Attagene CIS-FACTORIAL HepG2 Assay for human TA Basal Promoter (AID 2282964); details: HepG2 Attagene CIS-factorial TA basal promoter reporter; actives raise or lower the signal
Procedure, shortened: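 Multiplexed mRNA reporter assay, HepG2, 24 h. Reporter cDNA amplified, 6-FAM primer-extended, HpaI-cut, CE-sized; DMSO = negative control and baseline.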

[16] = ATG_ISRE_CIS: Attagene CIS-FACTORIAL HepG2 Assay for human Interferon Regulatory Factor 1 (IRF1) binding to an Interferon-Stimulated Response Element (ISRE) (AID 2282948); details: HepG2 ISRE cis-reporter (Attagene), mRNA transcription readout; actives raise or lower the signal
Procedure, shortened: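 HepG2 cells transiently transfected with multiplexed cis-promoter reporter units; after 24 h compound exposure, reporter mRNA quantified by RT-PCR, FAM labelling, HpaI digestion and capillary electrophoresis. Bidirectional fit versus DMSO baseline.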

[17] = molecular target: Heat shock factor protein 1 (Homo sapiens) (UniProt Q00613); test: ATG_HSE_CIS: Attagene CIS-FACTORIAL HepG2 Assay for human Heat Shock Transcription Factor 1 (HSE) (AID 2282953); details: HepG2 HSE cis-reporter, Attagene RNA transcription; actives raise or lower the signal
Heat shock factor protein 1 (Homo sapiens), sequence (Q00613 whole entry, looked up): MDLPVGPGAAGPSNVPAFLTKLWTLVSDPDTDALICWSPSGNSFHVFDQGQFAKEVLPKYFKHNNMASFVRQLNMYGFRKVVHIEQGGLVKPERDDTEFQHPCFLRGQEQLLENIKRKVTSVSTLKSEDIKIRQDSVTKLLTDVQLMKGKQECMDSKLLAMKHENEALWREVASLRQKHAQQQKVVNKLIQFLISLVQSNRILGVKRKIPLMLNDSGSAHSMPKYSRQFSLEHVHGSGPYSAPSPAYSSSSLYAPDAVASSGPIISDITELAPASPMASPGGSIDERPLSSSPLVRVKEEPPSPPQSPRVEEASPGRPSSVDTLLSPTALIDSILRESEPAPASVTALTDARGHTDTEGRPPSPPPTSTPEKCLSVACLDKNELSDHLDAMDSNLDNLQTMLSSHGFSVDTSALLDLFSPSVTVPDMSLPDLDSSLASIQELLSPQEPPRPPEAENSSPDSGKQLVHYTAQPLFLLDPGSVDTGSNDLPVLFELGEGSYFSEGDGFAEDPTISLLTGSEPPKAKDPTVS
Procedure, shortened: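 After a 24 h incubation with test chemical, transfected HepG2 cells were harvested for RNA; reporter transcripts were measured by RT-PCR and capillary electrophoresis. Values reflect gain or loss of signal relative to DMSO.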

[18] = ATG_PBREM_CIS: Attagene CIS-FACTORIAL HepG2 Assay for human Phenobarbital-responsive Enhancer Module (PBREM) (AID 2282955); details: HepG2 PBREM cis-reporter, Attagene multiplexed transcription; actives raise or lower the signal
Procedure, shortened: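 Measures endogenous factor action on a phenobarbital-responsive enhancer module. HepG2 transiently carrying cis reporters, 24 h treatment, mRNA read-out by RT-PCR plus capillary electrophoresis.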

[19] = ATG_PPRE_CIS: Attagene CIS-FACTORIAL HepG2 Assay for human Peroxisome Proliferator-activated Response Element (PPRE) (AID 2282958); details: HepG2 PPRE cis-element reporter, Attagene transcription factor profiling; actives raise or lower the signal
Procedure, shortened: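 PPRE activity in HepG2: transient cis-reporter transfection, 24 h compound incubation, reporter mRNA by RT-PCR and CE fluorescence; gain/loss fitted against DMSO.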

[20] = molecular target: Hypoxia-inducible factor 1-alpha (Homo sapiens) (UniProt Q16665); test: ATG_HIF1a_CIS: Attagene CIS-FACTORIAL HepG2 Assay for human Hypoxia Inducible Factor 1 (HIF1A) (AID 2282951); details: HepG2 Attagene cis-factorial HIF1a reporter transcription; actives raise or lower the signal
Hypoxia-inducible factor 1-alpha (Homo sapiens), sequence (Q16665 whole entry, looked up): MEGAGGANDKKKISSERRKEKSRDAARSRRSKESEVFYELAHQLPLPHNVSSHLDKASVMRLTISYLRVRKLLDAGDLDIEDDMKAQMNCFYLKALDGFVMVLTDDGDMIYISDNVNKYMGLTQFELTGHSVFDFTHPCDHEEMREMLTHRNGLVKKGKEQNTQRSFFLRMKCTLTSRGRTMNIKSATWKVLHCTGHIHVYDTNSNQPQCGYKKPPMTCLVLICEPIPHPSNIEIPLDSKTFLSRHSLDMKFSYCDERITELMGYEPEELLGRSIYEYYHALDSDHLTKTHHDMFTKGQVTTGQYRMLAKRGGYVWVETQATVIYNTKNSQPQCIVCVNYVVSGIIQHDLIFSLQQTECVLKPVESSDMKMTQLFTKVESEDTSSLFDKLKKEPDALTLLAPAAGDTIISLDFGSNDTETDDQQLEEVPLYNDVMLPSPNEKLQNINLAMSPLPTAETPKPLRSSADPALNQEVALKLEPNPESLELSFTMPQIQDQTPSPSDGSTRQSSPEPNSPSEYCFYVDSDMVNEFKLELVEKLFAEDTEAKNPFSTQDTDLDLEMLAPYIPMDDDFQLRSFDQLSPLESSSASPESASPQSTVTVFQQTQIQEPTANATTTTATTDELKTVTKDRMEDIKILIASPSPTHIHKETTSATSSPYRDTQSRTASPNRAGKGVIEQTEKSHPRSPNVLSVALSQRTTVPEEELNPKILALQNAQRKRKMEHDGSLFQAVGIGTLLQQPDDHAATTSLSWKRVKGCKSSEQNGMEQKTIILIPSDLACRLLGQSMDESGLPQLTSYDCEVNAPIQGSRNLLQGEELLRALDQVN
Procedure, shortened: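 After 24 h chemical exposure of reporter-transfected HepG2 cells, reporter cDNA was PCR-amplified, labelled by 6-FAM primer extension (2 min 95 C, 20 s 68 C, 10 min 72 C), HpaI-cut (2 h, 37 C) and analysed by CE.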

Measured: AC50

CC#C[C@]1(O)CC[C@H]2[C@@H]3CCC4=CC(=O)CCC4=C3[C@@H](c3ccc(N(C)C)cc3)C[C@@]21C
inactive: [1] | [2] | [3] | [4] | [5] | [6] | [11] | [12] | [13] | [14] | [15]
active: [1] 100 µM and 134 µM | [2] 8.96 µM and 9.17 µM and 10.6 µM | [3] 26.7 µM | [7] 21.3 µM [middle of 4 runs] | [8] 11.6 µM [middle of 4 runs] | [9] 1.03 µM [middle of 4 runs] | [10] 6.68 µM [middle of 4 runs] | [12] 122 µM and 27.5 µM | [13] 23.9 µM and 91.2 µM and 31.7 µM | [15] 9.11 µM and 8.72 µM and 27.2 µM

CC(C)(C)c1cc(C(C)(C)C)c(O)c(C(C)(C)C)c1
inactive: [1] | [3] | [16] | [4] | [5] | [6] | [17] | [18] | [8] | [10] | [11] | [12] | [13] | [14] | [15]
active: [2] 698 nM and 2.29 µM | [16] 138 µM | [7] 100 µM and 36.8 µM | [9] 3.08 µM and 6.33 µM | [19] 416 nM and 8.82 µM | [12] 80.6 µM | [13] 11.7 µM

O=C(O)Cc1cc(I)c(Oc2cc(I)c(O)c(I)c2)c(I)c1
active: [1] 67 µM | [3] 17.2 µM | [17] 40.5 µM and 44.9 µM | [7] 32.7 µM and 54.7 µM | [8] 67 µM | [19] 4.68 µM and 13.3 µM | [10] 53.6 µM and 10.8 µM | [11] 23.4 µM and 18.1 µM | [12] 31.3 µM and 17 µM | [13] 4.05 µM and 5.53 µM | [15] 84.2 µM
inactive: [1] | [3] | [16] | [5] | [6] | [8] | [9] | [14] | [15]

COCC(C)OCC(C)O (configuration not stated)
not listed: [20]
inactive: all other assays above

CCCCCCCCOC(=O)CCCCCCCCC(=O)OCCCCCCCC
not listed: [18]
inactive: all other assays above

c1ccc2c(c1)ccc1ccccc12
active: [9] 58.4 µM
not listed: [18] | [20]
inactive: all other assays above

CCCCCCCCCCCCc1ccccc1S(=O)(=O)O
active: [9] 4.41 µM
not listed: [18]
inactive: all other assays above

CCC(=C(c1ccc(O)cc1)c1ccc(OCCN(C)C)cc1)c1ccccc1
active: [1] 11.2 µM | [2] 1.45 µM | [3] 13.1 µM | [16] 9.63 µM | [5] 11.7 µM | [6] 11.1 µM | [17] 12.1 µM and 12.3 µM | [7] 7.1 µM and 9.34 µM | [18] 7.1 µM and 11.2 µM | [8] 7.1 µM and 9.41 µM | [9] 1.05 µM [middle of 4 runs] | [11] 7.1 µM and 11.3 µM | [12] 13.4 µM | [13] 3.6 µM | [15] 10 µM
inactive: [1] | [2] | [3] | [16] | [5] | [6] | [17] | [7] | [18] | [8] | [19] | [11] | [12] | [13] | [14] | [15]

NC(=O)N(O)[C@@H]1C=C[C@H](Oc2cccc(Oc3ccc(F)cc3)c2)C1
active: [17] 52.8 µM | [7] 33 µM | [8] 33 µM | [9] 12.9 µM | [10] 18.2 µM | [13] 18.3 µM
not listed: [18]
inactive: all other assays above

COc1ccc([N+](=O)[O-])cc1N
not listed: [4]
inactive: all other assays above
